Measured values: PubChem BioAssay AID1722 (National Center for Advancing Translational Sciences (NCATS), 2009)
Out of some 290,000 compounds screened, fewer than 10 were called active. Calls come from the whole dose curve. A selection follows.

biological target: Pyruvate kinase (Leishmania mexicana) (UniProt Q27686); assay: qHTS Assay for Activators of Leishmania Mexicana Pyruvate Kinase (LmPK); details: purified LmPK, Kinase-Glo ATP luminescence, 1 h; series mostly up to 57.5 µM; activity change, negative = inhibition: at the top concentration
Excerpt: NIH Chemical Genomics Center [NCGC] Malcolm Walkinshaw, Hugh Morgan, Linda Gilmore University of Edinburgh, UK MLPCN Grant: 1 R03 MH085697-01 NCGC Assay Overview: Pyruvate kinase (L. Mexicana) (LmPK) enzyme was supplied as a highly purified (>95% pure) sulphate-free preparation from University of Edinburgh, UK and assayed for its ability to generate ATP from ADP using phosphoenolpyruvate (PEP) as a substrate. ATP generation was detected in a coupled reaction by luciferase-mediated luminescence, an ATP-dependent process. Pyruvate kinase substrates, PEP and ADP, were present in the assay at Km and approximately 10-fold below Km respectively. The enzyme was assayed at an intermediate level of activity to screen for both inhibitors and activators.
NCGC Assay Protocol Summary: Three uL of enzyme mix (kept on ice) in assay buffer (50 mM Imidazole pH7.2, 50 mM KCl, 7 mM MgCl2, 0.01% Tween 20, 0.05% BSA) containing PEP (0.5 mM final concentration) and LmPK (0.1 nM final concentration) was dispensed into white solid bottom 1,536 well microtiter plates. 23 nL of compound were delivered by a pin tool and 1 uL of ADP mix in assay buffer (r.t; 0.1 mM final ADP concentration) was added. Plates were incubated at room temperature for 1 hour. Two uL of detection mix (Kinase-Glo, Promega; at 4 degree Celsius protected from light) was added and luminescence read by a ViewLux (Perkin Elmer) at 1 second exposure/plate. Data were normalized to the uninhibited and AC100 inhibition (no enzyme). To monitor activation, the first column contained a five-fold concentration of LmPK (0.5 nM).

Sequence of Pyruvate kinase (Leishmania mexicana) (Q27686 whole entry, looked up): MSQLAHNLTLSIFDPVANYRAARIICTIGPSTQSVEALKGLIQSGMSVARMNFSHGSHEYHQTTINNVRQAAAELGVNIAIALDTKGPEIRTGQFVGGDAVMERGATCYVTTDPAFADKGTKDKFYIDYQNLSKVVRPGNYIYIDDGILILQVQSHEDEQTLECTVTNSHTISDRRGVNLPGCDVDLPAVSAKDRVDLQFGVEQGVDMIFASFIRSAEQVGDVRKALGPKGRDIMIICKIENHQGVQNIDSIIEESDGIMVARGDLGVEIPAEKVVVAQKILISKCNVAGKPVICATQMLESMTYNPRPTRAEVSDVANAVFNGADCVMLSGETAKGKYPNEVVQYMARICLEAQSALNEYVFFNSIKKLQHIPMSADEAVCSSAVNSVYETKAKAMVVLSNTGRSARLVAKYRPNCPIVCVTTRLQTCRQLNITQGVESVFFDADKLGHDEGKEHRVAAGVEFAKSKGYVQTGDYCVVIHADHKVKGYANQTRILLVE

| Compound | activity change, negative = inhibition |
| --- | --- |
| COc1ccc(C(=O)NC(=S)N2CCCCC2c2cccnc2)cc1OC (stereo not given) | -68.1% (inactive) |
| CN(C)N=Nc1ccc2nc[nH]c2c1 | -49.1% (inactive) |
| CC(=O)Nc1ccc(/C=C/C(=O)c2ccccc2)cc1 | -55.2% (inactive) |
| COc1ccccc1OCc1nc2ccccc2s1 | -84.8% (inactive) |
| Oc1ccccc1/C=N/n1c(-c2cccs2)n[nH]c1=S | -30.4% (inactive) |
| O=C(Oc1ccc(-c2nc(-c3ccccn3)no2)cc1)c1ccccc1 | -37.7% (inactive) |
| O=c1[nH]c2ccccc2n2c(-c3ccccc3)nnc12 | -74.5% (inactive) |
| O=[N+]([O-])c1ccc2oc(-c3cccc(O)c3)nc2c1 | -33.8% (inactive) |
| S=c1[nH]nc2c3c4c(sc3ncn12)CCCC4 | -57.3% (inactive) |
| CCOC(=O)c1sc(NC(=O)c2ccncc2)nc1C | -37.2% (inactive) |
| Cn1c(-c2ccco2)nc2cc3ccccc3cc21 | -80.5% (inactive) |
| O=c1[nH]c(CCl)nc2cc(-c3ccc(Cl)cc3)sc12 | -30.2% (inactive) |
| O=C(Nc1ccc(C(=O)O)c(O)c1)c1ccccc1 | -55.6% (inactive) |
| CC(=O)N(C1=C(Cl)C(=O)c2ccccc2C1=O)c1ccc(C(=O)O)cc1 | -97.8% (inactive) |
| O=c1c2c(nc3n1CCCCC3)sc1c(O)cccc12 | -38.8% (inactive) |
| Cc1cc(NC(=O)Nc2ccccc2[N+](=O)[O-])no1 | -30.1% (inactive) |
| COc1ccc(-c2cn3ccsc3n2)cc1 | -44.3% (inactive) |
| CCC(=O)Nc1ccc(C(=O)Nc2cccc(OC)c2)cc1 | -41% (inactive) |
| O=c1oc2ccccc2cc1-c1cn(-c2ccccc2)c(=S)[nH]1 | -52.2% (inactive) |
| S=c1[nH]cc(-c2ccc(Cl)cc2)n1-c1ccccc1 | -27% (inactive) |
| Cc1ccnc(NC(=O)c2ccoc2C)c1 | -80.2% (inactive) |
| CCCCSc1nnc2c(n1)OC=Nc1ccccc1-2 | -36.3% (inactive) |
| O=C(Nc1nnc(C2CC2)s1)c1ccccn1 | -63.9% (inactive) |
| COc1ccccc1N=Cc1c(O)c2ccccc2oc1=O | -40.9% (inactive) |

| Compound | activity change, negative = inhibition |
| --- | --- |
| Cc1nonc1C(=O)N/N=C/c1ccc(O)cc1 | -87.7% (inactive) |
| CC(C)Oc1ccc(CCc2n[nH]c(=S)n2Cc2ccccc2)cc1 | -41.2% (inactive) |
| CCc1n[nH]c(=S)n1/N=C/c1c[nH]c2ccc(Br)cc12 | -58.2% (inactive) |
| COc1cc(OC)c(C(=O)Nc2ccc(N(C)C)cc2)cc1OC | -38.5% (inactive) |
| CC(C)c1ccc(Nc2ncccc2C#N)cc1 | -45.8% (inactive) |
| O=C(Nc1cccc2ccccc12)c1onc2c1CCCC2 | -58.3% (inactive) |
| CN(C)c1nc(=Nc2cccc(Cl)c2)ss1 | -52.9% (inactive) |
| Oc1ccc(N=Nc2nccs2)c(O)c1 | -62.3% (inactive) |
| CCc1nnc(NS(=O)(=O)c2ccc(N=Cc3c(C)[nH]n(-c4ccc(C)cc4)c3=O)cc2)s1 | -44.9% (inactive) |
| Cc1ccc(NC(=O)c2sccc2C)cc1[N+](=O)[O-] | -43.8% (inactive) |
| Cc1cc(C(=O)COC(=O)C2CC2)c(C)n1-c1ccc(F)cc1 | -45.2% (inactive) |
| CCCCCC(=O)NC(=S)NNC(=O)c1ccc([N+](=O)[O-])cc1 | -63.3% (inactive) |
| COC(=O)c1ccc(NCC(=O)c2ccccc2)cc1 | -53.5% (inactive) |
| N/C(=N\OC(=O)c1ccc([N+](=O)[O-])cc1)c1ccccn1 | -64.5% (inactive) |
| CCOc1ccc(NC(=O)Nc2cc(C)ccc2OC)cc1 | -31.1% (inactive) |
| COc1ccccc1C(=O)Nc1ccc(NC(=O)c2ccco2)c(C)c1 | -73.8% (inactive) |
| O=c1oc2cc(O)ccc2cc1-c1ccc(F)cc1 | -57% (inactive) |
| CC(OC(=O)c1ccc2ccccc2n1)C(=O)c1ccccc1 (stereo not given) | -32.6% (inactive) |
| Nc1[nH][nH]c(=O)c1N=Nc1ccc2c(c1)OCO2 | -30.8% (inactive) |
| Cc1ccc(OCc2n[nH]c(=S)n2-c2ccccc2)cc1 | -49.9% (inactive) |
| O=C(/C=C/c1ccc(N2CCOCC2)cc1)c1ccccc1 | -38.4% (inactive) |
| O=C1Nc2ccc(Br)cc2/C1=N/N=C/C1=C(N2CCOCC2)C(=C\c2ccccc2)/CC1 | -66.7% (inactive) |
| COc1ccc(C(=O)C[n+]2ccc(N)c(C)c2C)cc1 | -74.2% (inactive) |
| S=c1[nH]nc(COc2ccccc2)n1-c1ccccc1 | -45.1% (inactive) |

| Compound | activity change, negative = inhibition |
| --- | --- |
| COc1ccc(C(CC(=O)c2ccccc2)S(=O)(=O)c2ccccc2)cc1 (stereo not given) | -33.8% (inactive) |
| S=c1[nH]nc(CSCc2ccc(Cl)cc2Cl)n1-c1ccccc1 | -42.5% (inactive) |
| C(=N\Nc1ccc2ccccc2n1)/c1ccc2c(c1)OCO2 | -46.9% (inactive) |
| Cc1ccc(-n2c(-c3ccc(Cl)cc3)n[nH]c2=S)cc1 | -95.3% (inactive) |
| O=c1c(-c2ccccc2)coc2cc(O)ccc12 | -57.5% (inactive) |
| CN(C)c1ccc(Nc2c3c4c(cccc4n(C)c2=O)C(=O)c2ccccc2-3)cc1 | -37.4% (inactive) |
| COc1ccc(-c2cn(-c3ccc(OC)cc3)c(=S)[nH]2)cc1 | -19.8% (inactive) |
| O=C(CSC(=S)N1CCOCC1)c1ccccc1 | -54.1% (inactive) |
| CSc1ccc(/C=N/NC(=O)c2cccc(Cl)c2)cc1 | -33.4% (inactive) |
| COc1ccc(-c2nc(-c3ccccc3)no2)c(OC)c1 | -71.5% (inactive) |
| Cc1cccc(NC(=O)/C=C/c2ccc3c(c2)OCO3)n1 | -36.4% (inactive) |
| O=C(Nc1ccc(Cl)cn1)c1ccc2c(c1)OCCO2 | -65.4% (inactive) |
| Cc1c(Cl)cccc1NC(=O)Nc1ccc(C(=O)N2CCCC2)cc1 | -31.5% (inactive) |
| Cc1cccc(/C(N)=N/OC(=O)c2ccccc2Cl)c1 | -95.3% (inactive) |
| CN=C1C=C/C(=N/N=c2\ccn(O)cc2C)C=C1C | -51.9% (inactive) |
| COc1cccc(/C=C/c2ccc3ccccc3n2)c1OC(C)=O | -74% (inactive) |
| Cc1n[nH]c(=O)nc1N/N=C/c1cccs1 | -58.4% (inactive) |
| COc1ccc(-n2c(-c3ccc(OC)c(OC)c3)n[nH]c2=S)cc1 | -68.7% (inactive) |
| c1csc(-c2nc(-c3ccncc3)no2)c1 | -41.6% (inactive) |
| Cc1ccn2cc(-c3nonc3C)cc2c1 | -33.1% (inactive) |
| COc1cc(SC)ccc1C(=O)Nc1nc(C)cs1 | -60.5% (inactive) |
| O=c1c2ccccc2cnn1Cc1n[nH]c(=S)n1-c1ccccc1F | -48.1% (inactive) |
